The values that follow come from ChEMBL document CHEMBL3988442, “University of Dundee, Small-Polar-MMV Screening Library” (2021).

For some of these results: Results with a measured potency or affinity are listed apart.

Holding throughout (design): scale not given: direction of the effect not stated beside the values
Test [1] has as its target Protein translocase subunit SecA (Escherichia coli (strain K12)) (UniProt P10408). In words: Assay to Identify E. coli SecA ATPase Inhibitors. The format is functional. As to conditions: 30 µM.
In test [2] the target is T1, Ubiquitin-activating enzyme e1, putative (Leishmania donovani (strain BPK282A1)) (UniProt E9BSI1).
T1 sequence (whole entry): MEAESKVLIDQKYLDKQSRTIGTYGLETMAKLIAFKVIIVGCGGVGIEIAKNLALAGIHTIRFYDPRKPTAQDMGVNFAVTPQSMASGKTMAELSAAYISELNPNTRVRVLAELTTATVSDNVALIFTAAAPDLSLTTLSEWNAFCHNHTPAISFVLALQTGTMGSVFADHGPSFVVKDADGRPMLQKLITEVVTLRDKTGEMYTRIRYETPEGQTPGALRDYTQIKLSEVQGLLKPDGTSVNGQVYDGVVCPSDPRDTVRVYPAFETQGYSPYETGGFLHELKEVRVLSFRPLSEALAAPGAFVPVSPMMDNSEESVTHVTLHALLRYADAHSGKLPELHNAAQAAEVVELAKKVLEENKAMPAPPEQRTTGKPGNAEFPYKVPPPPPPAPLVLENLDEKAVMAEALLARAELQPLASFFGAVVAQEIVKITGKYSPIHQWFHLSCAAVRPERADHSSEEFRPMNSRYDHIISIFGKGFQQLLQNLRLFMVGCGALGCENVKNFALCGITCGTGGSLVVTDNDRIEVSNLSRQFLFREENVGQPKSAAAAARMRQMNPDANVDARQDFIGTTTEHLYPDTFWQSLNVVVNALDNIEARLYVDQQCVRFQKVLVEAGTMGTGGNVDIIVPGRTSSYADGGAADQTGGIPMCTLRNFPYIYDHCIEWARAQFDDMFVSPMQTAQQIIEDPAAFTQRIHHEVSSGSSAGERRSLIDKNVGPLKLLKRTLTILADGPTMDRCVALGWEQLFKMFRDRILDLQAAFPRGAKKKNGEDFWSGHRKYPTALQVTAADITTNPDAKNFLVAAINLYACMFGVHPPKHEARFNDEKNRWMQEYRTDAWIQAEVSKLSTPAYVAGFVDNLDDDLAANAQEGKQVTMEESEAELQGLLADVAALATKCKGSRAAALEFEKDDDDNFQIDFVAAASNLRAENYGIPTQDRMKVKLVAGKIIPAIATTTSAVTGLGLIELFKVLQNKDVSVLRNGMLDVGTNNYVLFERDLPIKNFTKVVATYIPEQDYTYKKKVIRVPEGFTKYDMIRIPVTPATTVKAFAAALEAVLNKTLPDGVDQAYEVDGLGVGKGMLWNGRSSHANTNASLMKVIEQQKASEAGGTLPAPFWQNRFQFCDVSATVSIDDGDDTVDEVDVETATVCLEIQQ
The experiment in a line: Leishmania donovani Ubiquitin Activating Enzyme (LdE1). As to conditions: 30 µM. The format is functional.

The target in test [3] is AMP-activated protein kinase, AMPK (Homo sapiens) (UniProt P54646+O43741+P54619+Q9UGJ0+Q9Y478+Q13131+Q9UGI9). In words: AMP-dependent Kinase enzyme assay. An in vitro enzyme assay that detects ADP turnover that is directly proportional to AMPK activity. This uses naive AMPK that is activated during the assay with MK-8722. Type of test: functional. The conditions noted are these: 30 µM.

The target of test [4] is Sialic acid-binding Ig-like lectin 9 (Homo sapiens) (UniProt Q9Y336). The experiment in a line: Hs-Siglec9 ALPHAscreen SOP 20170721. As to conditions: 10 µM. On the technique in general: Bead proximity is the source of the signal in Alpha formats.
Sialic acid-binding Ig-like lectin 9 (Homo sapiens), sequence (Q9Y336 whole entry): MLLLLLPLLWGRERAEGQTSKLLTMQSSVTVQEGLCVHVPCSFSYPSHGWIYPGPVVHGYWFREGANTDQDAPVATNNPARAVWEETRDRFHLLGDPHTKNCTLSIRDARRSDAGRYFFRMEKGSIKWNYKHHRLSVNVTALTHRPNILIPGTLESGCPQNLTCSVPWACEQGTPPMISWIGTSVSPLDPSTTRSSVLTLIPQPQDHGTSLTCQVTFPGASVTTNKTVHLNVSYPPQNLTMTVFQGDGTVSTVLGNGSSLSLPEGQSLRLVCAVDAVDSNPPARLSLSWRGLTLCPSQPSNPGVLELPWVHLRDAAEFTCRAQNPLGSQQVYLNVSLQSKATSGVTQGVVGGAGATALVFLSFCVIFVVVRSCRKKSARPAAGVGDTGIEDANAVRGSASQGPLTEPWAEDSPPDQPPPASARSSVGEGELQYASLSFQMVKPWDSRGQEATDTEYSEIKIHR
A further test has as its system Trypanosoma cruzi. The experiment in a line: Trypanosoma cruzi phosphomannomutase and mannose-1-phosphate guanylyltransferase assay. The format is functional. As to conditions: 10 µM.
The target in test [5] is T2, Arginase-2, mitochondrial (Homo sapiens) (UniProt P78540).
T2 sequence (whole entry): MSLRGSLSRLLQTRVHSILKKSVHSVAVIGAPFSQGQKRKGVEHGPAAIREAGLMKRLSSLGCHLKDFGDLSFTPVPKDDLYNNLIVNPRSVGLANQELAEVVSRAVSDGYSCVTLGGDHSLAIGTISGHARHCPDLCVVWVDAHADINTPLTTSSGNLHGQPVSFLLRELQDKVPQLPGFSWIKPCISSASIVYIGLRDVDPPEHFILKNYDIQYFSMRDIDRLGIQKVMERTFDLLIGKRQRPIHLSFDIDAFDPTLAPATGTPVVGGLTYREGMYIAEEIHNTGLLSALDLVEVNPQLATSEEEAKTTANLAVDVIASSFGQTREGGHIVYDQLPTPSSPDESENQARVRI
The experiment in a line: in vitro enzyme assay to detect the production of urea directly proportional to the activity of Arginase II. Note: in the data most compounds retested in dose-response had high values. The format is functional. The conditions noted are these: 33.3 µM.

In test [6] the target is T3, Proteasome subunit beta (Trypanosoma cruzi) (UniProt O96673).
T3 sequence (whole entry): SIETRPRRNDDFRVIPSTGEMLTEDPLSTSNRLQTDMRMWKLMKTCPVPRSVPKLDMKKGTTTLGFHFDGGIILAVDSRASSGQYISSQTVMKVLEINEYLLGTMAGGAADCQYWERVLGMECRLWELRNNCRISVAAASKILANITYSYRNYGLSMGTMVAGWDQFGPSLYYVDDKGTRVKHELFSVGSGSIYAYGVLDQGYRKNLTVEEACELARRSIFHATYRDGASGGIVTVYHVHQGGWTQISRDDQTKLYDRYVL
In words: Trypanosoma cruzi proteasome chymotrypsin-like activity (TcProtChymo) assay. Note: in the data most compounds retested in dose-response had high values. The conditions noted are these: 9.37 µM. Type of test: functional.

The species named for the next test is Homo sapiens. In words: To identify inhibition of the IFN signalling (Jak-Stat) pathway via expression of an eGFP reporter gene under the control of an IFN-stimulated response element (ISRE) containing MxA promoter. The format is functional. The conditions noted are these: 30 µM. For orientation: A reporter such as luciferase makes a cellular process visible.

Test [7] addresses T4, Tyrosyl-tRNA synthetase, putative (Trypanosoma cruzi (strain CL Brener)) (UniProt Q4DSP6).
T4 sequence (whole entry): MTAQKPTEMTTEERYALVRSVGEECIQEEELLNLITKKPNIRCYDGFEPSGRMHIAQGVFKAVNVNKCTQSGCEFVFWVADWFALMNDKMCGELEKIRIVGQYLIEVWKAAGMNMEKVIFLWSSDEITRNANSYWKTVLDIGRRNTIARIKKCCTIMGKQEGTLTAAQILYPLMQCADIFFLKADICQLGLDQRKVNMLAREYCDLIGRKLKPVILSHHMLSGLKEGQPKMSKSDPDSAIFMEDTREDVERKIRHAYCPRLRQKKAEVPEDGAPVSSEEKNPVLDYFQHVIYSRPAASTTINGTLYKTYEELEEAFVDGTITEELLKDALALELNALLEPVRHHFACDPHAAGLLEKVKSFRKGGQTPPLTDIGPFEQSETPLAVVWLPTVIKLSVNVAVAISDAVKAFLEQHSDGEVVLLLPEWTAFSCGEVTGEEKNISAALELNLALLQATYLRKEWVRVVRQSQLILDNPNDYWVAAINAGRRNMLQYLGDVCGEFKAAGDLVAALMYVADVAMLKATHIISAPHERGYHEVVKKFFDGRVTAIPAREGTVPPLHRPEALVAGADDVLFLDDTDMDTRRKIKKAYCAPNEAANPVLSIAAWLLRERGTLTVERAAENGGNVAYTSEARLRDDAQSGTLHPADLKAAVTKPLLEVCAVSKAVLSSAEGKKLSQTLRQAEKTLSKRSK
The experiment in a line: Trypanosoma cruzi tyrosyl tRNA synthetase (TcYRS) _High Tyrosine SOP. Note: in the data most compounds retested in dose-response had high values. Type of test: functional. The conditions noted are these: 30 µM.

The target in test [8] is T4, Tyrosyl-tRNA synthetase, putative (Trypanosoma cruzi (strain CL Brener)). In words: Trypanosoma cruzi tyrosyl tRNA synthetase (TcYRS) SOP. Type of test: functional. As to conditions: 30 µM.
Test [9] deals with Chromo domain-containing protein 1 (Saccharomyces cerevisiae (strain ATCC 204508 / S288c) (Baker's yeast)) (UniProt P32657). The experiment in a line: ScCHD-1 Enzyme Inhibition Assay. Note: in the data most compounds retested in dose-response had high values. The conditions noted are these: 30 µM. Type of test: functional.
Chromo domain-containing protein 1 (Saccharomyces cerevisiae (strain ATCC 204508 / S288c) (Baker's yeast)), sequence (P32657 whole entry, the tested form may be a part): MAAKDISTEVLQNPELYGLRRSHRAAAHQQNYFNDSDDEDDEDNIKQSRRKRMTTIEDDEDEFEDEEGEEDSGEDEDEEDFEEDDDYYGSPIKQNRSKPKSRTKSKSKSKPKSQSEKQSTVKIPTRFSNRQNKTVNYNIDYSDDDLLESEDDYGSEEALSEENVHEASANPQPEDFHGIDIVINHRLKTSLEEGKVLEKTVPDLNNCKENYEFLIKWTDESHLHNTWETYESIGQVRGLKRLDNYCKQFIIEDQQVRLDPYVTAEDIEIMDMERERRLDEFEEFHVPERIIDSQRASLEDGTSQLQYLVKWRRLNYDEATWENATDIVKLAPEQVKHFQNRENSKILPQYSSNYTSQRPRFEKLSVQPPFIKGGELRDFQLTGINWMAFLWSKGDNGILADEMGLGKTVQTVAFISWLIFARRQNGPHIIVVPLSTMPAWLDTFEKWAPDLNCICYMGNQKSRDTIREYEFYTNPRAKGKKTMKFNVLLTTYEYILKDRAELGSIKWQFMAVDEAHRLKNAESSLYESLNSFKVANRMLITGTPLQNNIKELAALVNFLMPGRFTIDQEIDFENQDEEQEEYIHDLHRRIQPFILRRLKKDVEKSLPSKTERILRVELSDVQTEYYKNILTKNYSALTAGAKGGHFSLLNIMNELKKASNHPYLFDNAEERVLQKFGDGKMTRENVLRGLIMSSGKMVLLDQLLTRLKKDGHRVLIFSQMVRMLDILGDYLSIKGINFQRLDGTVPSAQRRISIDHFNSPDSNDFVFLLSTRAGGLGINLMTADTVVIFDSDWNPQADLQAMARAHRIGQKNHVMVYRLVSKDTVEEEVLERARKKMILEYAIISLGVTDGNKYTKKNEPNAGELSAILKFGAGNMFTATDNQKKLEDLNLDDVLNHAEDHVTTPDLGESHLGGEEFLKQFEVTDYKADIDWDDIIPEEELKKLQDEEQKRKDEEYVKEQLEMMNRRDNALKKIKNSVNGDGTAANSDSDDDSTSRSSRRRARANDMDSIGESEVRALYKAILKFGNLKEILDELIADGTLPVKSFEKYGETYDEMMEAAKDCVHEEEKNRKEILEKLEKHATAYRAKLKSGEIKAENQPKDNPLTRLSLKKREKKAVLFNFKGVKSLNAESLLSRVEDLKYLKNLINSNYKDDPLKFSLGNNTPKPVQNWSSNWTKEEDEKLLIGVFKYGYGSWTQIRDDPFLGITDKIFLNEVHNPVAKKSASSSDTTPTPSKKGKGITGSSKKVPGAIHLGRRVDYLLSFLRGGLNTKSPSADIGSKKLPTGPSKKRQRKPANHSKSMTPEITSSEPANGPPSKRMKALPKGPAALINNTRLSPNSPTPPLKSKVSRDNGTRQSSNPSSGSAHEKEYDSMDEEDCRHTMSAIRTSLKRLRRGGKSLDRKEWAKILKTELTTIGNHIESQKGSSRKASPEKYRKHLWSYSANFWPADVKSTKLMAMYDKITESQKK

Protein translocase subunit SecA (Escherichia coli (strain K12)), sequence (P10408 whole entry): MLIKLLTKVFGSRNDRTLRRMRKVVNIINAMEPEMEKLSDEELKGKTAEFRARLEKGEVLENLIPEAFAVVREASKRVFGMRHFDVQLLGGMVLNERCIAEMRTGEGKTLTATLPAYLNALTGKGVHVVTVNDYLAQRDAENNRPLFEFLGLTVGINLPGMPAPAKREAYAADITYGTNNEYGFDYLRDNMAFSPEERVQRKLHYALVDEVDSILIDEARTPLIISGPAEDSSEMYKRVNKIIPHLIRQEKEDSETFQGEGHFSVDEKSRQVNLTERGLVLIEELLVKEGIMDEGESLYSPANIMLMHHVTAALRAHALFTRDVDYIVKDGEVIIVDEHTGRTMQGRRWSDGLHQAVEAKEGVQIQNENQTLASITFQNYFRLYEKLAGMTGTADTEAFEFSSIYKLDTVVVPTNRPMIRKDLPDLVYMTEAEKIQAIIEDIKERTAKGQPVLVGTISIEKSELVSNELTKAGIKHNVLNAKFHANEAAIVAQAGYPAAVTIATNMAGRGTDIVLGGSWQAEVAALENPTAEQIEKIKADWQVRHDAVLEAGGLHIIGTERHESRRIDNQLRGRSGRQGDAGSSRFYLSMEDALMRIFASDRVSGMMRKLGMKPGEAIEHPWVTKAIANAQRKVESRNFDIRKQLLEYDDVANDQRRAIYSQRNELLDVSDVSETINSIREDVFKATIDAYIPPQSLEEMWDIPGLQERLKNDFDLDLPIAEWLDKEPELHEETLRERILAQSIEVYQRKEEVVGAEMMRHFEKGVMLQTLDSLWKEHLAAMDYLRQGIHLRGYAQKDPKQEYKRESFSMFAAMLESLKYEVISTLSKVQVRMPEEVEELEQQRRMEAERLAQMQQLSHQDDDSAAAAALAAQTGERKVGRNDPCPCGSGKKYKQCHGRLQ

Take `O=c1[nH]c2c(c(=O)n1C1CCCCC1)CCC2Nc1ccccc1Cl` (stereo not drawn): the Percent Effect in test [1] is -2.47%; in test [2], 6.67%; in test [3] it was -9.22%; in [4], -1.39%; with Trypanosoma cruzi it was 4.71%; in test [5] it was 92.1%. Besides, the Percent Effect in test [6] was 5.36%; in the test filed under Homo sapiens, 33.1%; in test [7], -9.52%; in test [8] it was -7.69%; in test [9], -11.3%.

On to `Cc1ccc(C2CCCCCN2Cc2cn(C)nc2C)s1` (stereo not drawn), for which the Percent Effect is -9.52% in test [1]; 18.2% in test [2]; 0.0483% in [3]; -1.66% in [4]; 1.48% in the test on Trypanosoma cruzi; -4.52% in test [5]. Moreover, the Percent Effect in test [6] was 9.92%; in the test filed under Homo sapiens, -5.04%; in [7], 0%; in test [8], 14.1%; in test [9] it was -7.58%.

As to `CS(=O)(=O)N1CC[C@H]2O[C@H](C(=O)NCCc3ccncc3)CC[C@H]21`, the Percent Effect in test [1] was -7.37%; in [2], 0%; in test [3] it was 5.86%; in test [4], -3.48%; in the test with Trypanosoma cruzi, -2.51%; in test [5], -57.5%. The Percent Effect is -1.03% in [6]; 15% in the test filed under Homo sapiens; 2.08% in test [7]; -15% in test [8]; 3.45% in [9].

In the case of `Cc1cc(NC(=O)C(c2cccc(F)c2)N2CCOCC2)ccn1` (stereo not drawn), the Percent Effect in test [1] is -4.97%; in test [2], 10.5%; in [3], 2.55%; in test [4], 5.76%; with Trypanosoma cruzi it was 1.66%; in test [5], -9.47%. Moreover, the Percent Effect in test [6] was 10.6%; in the test listed under Homo sapiens, 3.19%; in test [7], 2.13%; in [8], 7.79%; in test [9], -7.19%.

On to `CN(C)C(=O)CN1C[C@@H]2CC[C@H](C1)N(Cc1cccc(Cl)c1Cl)C2`, for which the Percent Effect is 6.03% in [1]; 2.74% in test [2]; 1.3% in [3]; -0.255% in [4]; 2.58% in the test with Trypanosoma cruzi; -19.6% in test [5]. In addition, the Percent Effect was determined as 22.5% in test [6]; 14% in the test listed under Homo sapiens; 10.4% in [7]; 25.9% in test [8]; 0.27% in [9].

With `CCc1c(C(=O)NCC(=O)OCC2CC2)cnn1-c1ccc(C)cc1`, the Percent Effect was -5.86% in test [1]; 22.8% in [2]; 2.14% in [3]; -2.84% in test [4]; 9.54% in the test on Trypanosoma cruzi; 0.38% in [5]. Also, the Percent Effect in [6] was 10.7%; in the test filed under Homo sapiens, 29%; in test [7], 6.4%; in [8], 24.1%; in [9], -9.54%.

Take `Cc1oc(C)c(C(=O)NCc2ccccn2)c1C`: the Percent Effect in test [1] was -0.692%; in [2], 10.5%; in [3] it was -8.31%; in [4], 2.54%; in the test with Trypanosoma cruzi, -12.8%; in test [5] it was 7.28%. Also, the Percent Effect in [6] was 15.7%; in the test listed under Homo sapiens, 14%; in test [7], 1.47%; in test [8], 7.32%; in test [9], -5.27%.

As for `CSc1ccc(NS(=O)(=O)c2cnn(C)c2)cn1`, the Percent Effect is -5.12% in test [1]; 8.22% in test [2]; -0.942% in [3]; 42.3% in test [4]; 3.57% with Trypanosoma cruzi; -4.39% in [5]. The Percent Effect in test [6] was 0.0856%; in the test listed under Homo sapiens, -19.3%; in test [7], 4.17%; in test [8] it was 13.6%; in test [9], -2.22%.
